What all share (test): DAPPL (digital affinity profiling via proximity ligation, sequencing); 10 mM Tris-HCl pH 7.5, 50 mM NaCl, 1 mM DTT, 4% glycerol, room temperature, 30 min; GST-TFs on glutathione beads, 16-mer random dsDNA library, 0.1% formaldehyde crosslink after washing; high values mean tight binding
For one experiment, the target named is T1, FLI1 (Homo sapiens, UniProt Q01543 1-452).
T1 sequence: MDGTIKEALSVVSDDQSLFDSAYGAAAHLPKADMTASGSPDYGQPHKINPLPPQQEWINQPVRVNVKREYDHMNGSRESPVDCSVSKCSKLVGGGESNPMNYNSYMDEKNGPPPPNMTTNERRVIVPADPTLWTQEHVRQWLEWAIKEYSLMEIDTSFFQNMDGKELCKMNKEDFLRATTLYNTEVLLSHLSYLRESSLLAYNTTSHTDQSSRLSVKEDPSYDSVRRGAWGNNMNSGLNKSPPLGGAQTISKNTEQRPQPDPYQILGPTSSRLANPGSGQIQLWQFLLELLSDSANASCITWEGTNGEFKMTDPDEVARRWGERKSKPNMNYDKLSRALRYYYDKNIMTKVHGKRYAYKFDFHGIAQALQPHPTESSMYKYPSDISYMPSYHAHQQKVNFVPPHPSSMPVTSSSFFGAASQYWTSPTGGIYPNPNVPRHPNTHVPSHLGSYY
The note with it: protein: recombinant; tags: N-terminal GST; dsDNA, one strand shown. Put shortly:
(§1)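 Binding signal is each hexamer's read frequency for a factor divided by its frequency in the tag-only sample. The factors were GST-fused human transcription factors from yeast, captured on glutathione beads, DNA-barcoded and pooled with that sample. Pools were incubated with 200 nmole of a random double-stranded 16-mer DNA library in Tris/NaCl/DTT/glycerol buffer at room temperature for 30 min, then washed, crosslinked with 0.1% formaldehyde, proximity-ligated with BsaI/T4 ligase (1 h, 37 °C), PCR-amplified and sequenced on an Illumina NextSeq500.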

The target of the next experiment is T2, ELK1 (Homo sapiens, UniProt P19419 1-428).
T2 sequence: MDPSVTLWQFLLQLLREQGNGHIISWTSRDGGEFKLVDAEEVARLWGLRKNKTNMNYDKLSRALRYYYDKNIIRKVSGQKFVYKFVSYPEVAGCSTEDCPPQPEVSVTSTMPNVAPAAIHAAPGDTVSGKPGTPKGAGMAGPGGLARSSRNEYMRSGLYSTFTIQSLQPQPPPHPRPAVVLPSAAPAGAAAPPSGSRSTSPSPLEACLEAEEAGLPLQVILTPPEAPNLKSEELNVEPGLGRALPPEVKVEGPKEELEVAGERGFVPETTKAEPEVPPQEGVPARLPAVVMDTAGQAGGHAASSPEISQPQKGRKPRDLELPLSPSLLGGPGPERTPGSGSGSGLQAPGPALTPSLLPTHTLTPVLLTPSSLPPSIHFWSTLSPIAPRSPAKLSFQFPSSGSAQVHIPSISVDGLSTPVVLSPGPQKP
The note with it: protein: recombinant; tags: N-terminal GST; dsDNA, one strand shown. Put shortly:
as §1

Another experiment concerns the target T3, GABPA (Homo sapiens, UniProt Q06546 1-454).
T3 sequence: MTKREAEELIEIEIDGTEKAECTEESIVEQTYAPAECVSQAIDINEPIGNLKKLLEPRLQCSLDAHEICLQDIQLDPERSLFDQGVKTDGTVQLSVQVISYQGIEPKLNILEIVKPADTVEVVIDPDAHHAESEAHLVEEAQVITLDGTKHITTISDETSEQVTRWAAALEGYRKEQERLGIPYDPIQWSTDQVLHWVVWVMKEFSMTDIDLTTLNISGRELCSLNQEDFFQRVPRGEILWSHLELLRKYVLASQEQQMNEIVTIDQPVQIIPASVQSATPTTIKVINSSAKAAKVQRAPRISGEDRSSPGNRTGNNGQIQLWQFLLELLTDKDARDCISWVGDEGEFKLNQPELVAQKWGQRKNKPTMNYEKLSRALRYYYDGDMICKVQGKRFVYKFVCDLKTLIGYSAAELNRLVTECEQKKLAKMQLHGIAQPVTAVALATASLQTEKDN
The note with it: protein: recombinant; tags: N-terminal GST; dsDNA, one strand shown. In outline: as §1

A further experiment concerns the target T4, ERG (Homo sapiens, UniProt P11308 1-479).
T4 sequence: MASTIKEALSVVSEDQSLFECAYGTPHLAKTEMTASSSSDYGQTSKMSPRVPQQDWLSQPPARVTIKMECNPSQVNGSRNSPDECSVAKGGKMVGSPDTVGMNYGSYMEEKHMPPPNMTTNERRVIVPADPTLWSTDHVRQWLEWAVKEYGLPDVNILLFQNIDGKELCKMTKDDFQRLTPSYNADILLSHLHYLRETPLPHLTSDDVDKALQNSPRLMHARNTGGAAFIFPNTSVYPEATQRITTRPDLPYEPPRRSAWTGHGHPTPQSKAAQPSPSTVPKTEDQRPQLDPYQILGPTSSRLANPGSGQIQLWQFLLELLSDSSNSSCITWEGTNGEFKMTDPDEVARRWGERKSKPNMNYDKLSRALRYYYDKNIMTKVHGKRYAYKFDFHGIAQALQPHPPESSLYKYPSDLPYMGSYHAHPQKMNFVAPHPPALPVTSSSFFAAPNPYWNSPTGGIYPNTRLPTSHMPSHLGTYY
The note with it: protein: recombinant; tags: N-terminal GST; dsDNA, one strand shown. Put shortly:
as §1

A further experiment addresses ELF1 (Homo sapiens, UniProt P32519 1-619). The note with it: protein: recombinant; tags: N-terminal GST; dsDNA, one strand shown. In outline:
as §1

A further experiment has as its target T5, EHF (Homo sapiens, UniProt Q9NZC4 1-300).
T5 sequence: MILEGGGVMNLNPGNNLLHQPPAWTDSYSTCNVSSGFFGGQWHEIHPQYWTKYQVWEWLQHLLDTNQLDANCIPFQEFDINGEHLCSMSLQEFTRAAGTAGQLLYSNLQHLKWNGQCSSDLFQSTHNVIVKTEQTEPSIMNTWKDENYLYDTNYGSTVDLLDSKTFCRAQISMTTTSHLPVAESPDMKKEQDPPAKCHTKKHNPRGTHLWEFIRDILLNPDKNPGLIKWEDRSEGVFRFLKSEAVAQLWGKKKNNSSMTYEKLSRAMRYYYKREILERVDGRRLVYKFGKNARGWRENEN
The note with it: protein: recombinant; tags: N-terminal GST; dsDNA, one strand shown. In outline: as §1

The next experiment deals with SPI1 (Homo sapiens, UniProt P17947 1-270). The note with it: protein: recombinant; tags: N-terminal GST; dsDNA, one strand shown. In outline:
as §1

A further experiment deals with T6, ELK3 (Homo sapiens, UniProt P41970 1-407).
T6 sequence: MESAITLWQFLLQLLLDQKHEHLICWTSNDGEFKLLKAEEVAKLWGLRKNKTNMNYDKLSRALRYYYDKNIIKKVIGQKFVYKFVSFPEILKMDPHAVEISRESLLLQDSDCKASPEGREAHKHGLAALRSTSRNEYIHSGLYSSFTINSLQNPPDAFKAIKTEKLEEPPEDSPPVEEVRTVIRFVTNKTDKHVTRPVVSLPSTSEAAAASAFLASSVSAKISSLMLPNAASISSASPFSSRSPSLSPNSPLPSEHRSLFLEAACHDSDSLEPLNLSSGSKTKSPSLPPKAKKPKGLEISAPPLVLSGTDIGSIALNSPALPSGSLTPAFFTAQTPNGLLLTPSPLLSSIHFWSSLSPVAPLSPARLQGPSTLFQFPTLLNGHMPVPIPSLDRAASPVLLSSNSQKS
The note with it: protein: recombinant; tags: N-terminal GST; dsDNA, one strand shown. In outline:
as §1

In the next experiment the target is T7, FEV (Homo sapiens, UniProt Q99581 1-238).
T7 sequence: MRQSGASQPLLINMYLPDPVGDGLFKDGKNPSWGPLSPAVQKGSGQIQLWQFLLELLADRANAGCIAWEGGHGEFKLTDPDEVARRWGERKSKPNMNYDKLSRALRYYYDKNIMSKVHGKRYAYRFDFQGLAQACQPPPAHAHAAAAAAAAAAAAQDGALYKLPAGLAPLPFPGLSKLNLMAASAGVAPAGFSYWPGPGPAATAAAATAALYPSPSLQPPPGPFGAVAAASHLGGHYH
The note with it: protein: recombinant; tags: N-terminal GST; dsDNA, one strand shown. In outline: as §1

In another experiment the target is ETV5 (Homo sapiens, UniProt P41161 1-510). The note with it: protein: recombinant; tags: N-terminal GST; dsDNA, one strand shown. In outline:
as §1

The target of the next experiment is HSF1 (Homo sapiens, UniProt Q00613 1-529). The note with it: protein: recombinant; tags: N-terminal GST; chain copies: 3; dsDNA, one strand shown. Put shortly:
as §1

Another experiment concerns the target T8, SPIC (Homo sapiens, UniProt Q8N5J4 1-248).
T8 sequence: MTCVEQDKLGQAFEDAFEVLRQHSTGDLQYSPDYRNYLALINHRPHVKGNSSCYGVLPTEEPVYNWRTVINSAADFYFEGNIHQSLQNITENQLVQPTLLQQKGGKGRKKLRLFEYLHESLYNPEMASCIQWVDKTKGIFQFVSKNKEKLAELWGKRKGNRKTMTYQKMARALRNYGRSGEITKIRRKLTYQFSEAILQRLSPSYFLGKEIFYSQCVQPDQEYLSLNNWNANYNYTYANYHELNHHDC
The note with it: protein: recombinant; tags: N-terminal GST; dsDNA, one strand shown. Put shortly:
as §1

For another experiment, the target named is ELF4 (Homo sapiens, UniProt Q99607 1-663). The note with it: protein: recombinant; tags: N-terminal GST; dsDNA, one strand shown. In outline: as §1
The target of another experiment is T9, ELK4 (Homo sapiens, UniProt P28324-2 1-405).
T9 sequence: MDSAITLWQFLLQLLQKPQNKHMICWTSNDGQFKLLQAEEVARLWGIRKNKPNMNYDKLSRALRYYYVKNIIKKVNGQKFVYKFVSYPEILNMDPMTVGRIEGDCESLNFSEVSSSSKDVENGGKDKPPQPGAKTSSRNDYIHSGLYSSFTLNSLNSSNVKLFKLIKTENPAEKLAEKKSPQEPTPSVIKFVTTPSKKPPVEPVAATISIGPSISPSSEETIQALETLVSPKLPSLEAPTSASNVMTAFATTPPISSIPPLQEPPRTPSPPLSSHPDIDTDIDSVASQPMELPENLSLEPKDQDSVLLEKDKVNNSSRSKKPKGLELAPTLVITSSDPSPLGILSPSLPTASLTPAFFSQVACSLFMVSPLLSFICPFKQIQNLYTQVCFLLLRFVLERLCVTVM
The note with it: protein: recombinant; tags: N-terminal GST; dsDNA, one strand shown. In outline: as §1

The target of another experiment is T10, ETV2 (Homo sapiens, UniProt O00321 1-342).
T10 sequence: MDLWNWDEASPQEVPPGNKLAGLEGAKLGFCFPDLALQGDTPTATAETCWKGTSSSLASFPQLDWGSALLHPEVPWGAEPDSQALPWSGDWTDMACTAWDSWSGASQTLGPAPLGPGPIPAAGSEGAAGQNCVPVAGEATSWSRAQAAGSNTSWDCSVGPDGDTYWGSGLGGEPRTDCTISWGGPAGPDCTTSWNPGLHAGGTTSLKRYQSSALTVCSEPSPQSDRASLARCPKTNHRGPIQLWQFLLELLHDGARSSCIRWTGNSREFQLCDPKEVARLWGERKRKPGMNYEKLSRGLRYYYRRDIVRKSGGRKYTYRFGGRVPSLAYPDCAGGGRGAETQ
The note with it: protein: recombinant; tags: N-terminal GST; dsDNA, one strand shown. Put shortly: as §1

A further experiment addresses T11, ELF3 (Homo sapiens, UniProt P78545 1-371).
T11 sequence: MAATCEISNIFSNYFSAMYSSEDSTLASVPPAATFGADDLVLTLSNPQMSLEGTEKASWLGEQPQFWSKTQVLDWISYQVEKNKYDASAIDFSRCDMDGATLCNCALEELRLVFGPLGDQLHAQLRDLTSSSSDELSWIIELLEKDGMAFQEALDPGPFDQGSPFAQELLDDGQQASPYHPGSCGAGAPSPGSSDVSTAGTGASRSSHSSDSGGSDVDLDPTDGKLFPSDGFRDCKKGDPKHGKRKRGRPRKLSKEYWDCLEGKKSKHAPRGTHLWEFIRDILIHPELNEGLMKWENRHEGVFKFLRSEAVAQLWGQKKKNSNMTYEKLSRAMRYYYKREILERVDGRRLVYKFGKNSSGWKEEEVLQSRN
The note with it: protein: recombinant; tags: N-terminal GST; dsDNA, one strand shown. In outline:
as §1

A further experiment deals with ETV1 (Homo sapiens, UniProt P50549 1-477). The note with it: protein: recombinant; tags: N-terminal GST; dsDNA, one strand shown. Put shortly:
as §1

ELF4, sequence (Q99607 whole entry): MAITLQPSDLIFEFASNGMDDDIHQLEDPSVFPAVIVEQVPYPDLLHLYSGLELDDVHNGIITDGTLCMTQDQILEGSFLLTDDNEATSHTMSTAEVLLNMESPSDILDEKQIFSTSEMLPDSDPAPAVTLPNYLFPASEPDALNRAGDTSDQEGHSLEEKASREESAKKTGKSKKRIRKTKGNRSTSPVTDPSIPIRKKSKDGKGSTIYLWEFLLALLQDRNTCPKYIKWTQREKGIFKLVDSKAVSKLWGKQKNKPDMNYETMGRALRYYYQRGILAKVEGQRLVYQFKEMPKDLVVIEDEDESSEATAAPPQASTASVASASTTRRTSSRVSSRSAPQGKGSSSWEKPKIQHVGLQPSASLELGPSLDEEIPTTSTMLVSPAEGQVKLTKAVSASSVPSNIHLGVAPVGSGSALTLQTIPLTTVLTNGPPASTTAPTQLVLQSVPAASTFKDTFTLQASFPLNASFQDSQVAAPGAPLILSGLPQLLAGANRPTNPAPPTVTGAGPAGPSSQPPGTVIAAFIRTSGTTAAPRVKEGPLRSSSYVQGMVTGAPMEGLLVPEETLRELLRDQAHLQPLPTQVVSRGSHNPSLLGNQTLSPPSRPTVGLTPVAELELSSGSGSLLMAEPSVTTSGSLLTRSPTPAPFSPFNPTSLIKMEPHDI
ETV1, sequence (P50549 whole entry): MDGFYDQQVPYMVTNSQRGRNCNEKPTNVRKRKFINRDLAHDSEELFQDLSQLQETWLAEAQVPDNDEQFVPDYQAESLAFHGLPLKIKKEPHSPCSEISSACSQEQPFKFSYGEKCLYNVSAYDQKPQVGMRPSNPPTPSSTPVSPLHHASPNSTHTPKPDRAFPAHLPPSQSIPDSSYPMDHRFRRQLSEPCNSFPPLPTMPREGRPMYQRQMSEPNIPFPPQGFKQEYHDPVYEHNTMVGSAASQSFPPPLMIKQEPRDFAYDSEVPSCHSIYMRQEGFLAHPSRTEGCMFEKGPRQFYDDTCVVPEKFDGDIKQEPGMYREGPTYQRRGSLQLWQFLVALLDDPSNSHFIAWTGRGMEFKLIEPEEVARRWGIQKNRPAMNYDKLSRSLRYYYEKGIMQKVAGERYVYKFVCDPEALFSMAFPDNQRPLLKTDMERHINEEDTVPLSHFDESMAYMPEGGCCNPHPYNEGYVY
ELF1, sequence (P32519 whole entry): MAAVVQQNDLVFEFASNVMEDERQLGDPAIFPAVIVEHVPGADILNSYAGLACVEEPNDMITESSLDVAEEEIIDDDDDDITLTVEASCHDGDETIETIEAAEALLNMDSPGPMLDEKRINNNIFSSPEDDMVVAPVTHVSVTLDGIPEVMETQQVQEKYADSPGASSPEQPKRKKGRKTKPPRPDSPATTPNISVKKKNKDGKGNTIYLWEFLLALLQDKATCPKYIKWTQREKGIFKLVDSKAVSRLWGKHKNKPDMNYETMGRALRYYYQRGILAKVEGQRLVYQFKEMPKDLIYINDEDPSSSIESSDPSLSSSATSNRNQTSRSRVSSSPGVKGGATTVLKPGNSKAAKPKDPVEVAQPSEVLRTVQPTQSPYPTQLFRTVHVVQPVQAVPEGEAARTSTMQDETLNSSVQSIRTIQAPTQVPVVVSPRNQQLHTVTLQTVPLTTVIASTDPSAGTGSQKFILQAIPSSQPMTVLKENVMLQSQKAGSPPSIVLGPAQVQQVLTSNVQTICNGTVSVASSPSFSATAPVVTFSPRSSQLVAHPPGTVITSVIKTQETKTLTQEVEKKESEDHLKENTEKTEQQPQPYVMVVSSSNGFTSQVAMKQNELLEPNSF
HSF1, sequence (Q00613 whole entry): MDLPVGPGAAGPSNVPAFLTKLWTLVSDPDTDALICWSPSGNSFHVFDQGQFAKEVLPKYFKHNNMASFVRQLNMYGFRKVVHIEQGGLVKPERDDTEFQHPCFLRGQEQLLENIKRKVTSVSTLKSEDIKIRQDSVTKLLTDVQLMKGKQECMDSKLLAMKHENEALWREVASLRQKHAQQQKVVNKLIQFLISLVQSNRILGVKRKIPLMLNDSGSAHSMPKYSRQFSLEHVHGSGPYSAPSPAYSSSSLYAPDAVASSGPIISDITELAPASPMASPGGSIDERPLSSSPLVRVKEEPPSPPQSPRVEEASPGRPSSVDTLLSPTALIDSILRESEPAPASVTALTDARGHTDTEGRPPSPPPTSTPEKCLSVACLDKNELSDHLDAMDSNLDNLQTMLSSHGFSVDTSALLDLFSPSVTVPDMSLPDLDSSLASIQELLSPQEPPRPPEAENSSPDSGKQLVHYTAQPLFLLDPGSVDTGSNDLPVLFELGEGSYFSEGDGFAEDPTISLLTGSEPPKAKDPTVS
ETV5, sequence (P41161 whole entry): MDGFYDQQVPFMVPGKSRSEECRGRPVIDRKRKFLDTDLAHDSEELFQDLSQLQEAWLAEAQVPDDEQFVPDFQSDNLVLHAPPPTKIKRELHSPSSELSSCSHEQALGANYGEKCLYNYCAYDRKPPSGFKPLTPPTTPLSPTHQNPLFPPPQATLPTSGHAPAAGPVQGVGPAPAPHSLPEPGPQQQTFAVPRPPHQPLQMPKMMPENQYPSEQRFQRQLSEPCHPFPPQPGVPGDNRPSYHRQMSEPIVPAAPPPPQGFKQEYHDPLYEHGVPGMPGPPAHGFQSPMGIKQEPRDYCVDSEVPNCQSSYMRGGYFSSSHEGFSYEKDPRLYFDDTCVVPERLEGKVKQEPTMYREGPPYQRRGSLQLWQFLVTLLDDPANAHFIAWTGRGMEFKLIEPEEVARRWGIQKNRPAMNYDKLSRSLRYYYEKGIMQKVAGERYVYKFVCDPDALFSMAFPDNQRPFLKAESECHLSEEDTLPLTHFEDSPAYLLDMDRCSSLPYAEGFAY

Turning to CACGAA, the binding signal with FLI1 was 1.05 fold enrichment (6-mer frequency, TF over GST control); in the experiment with ELK1 it was 1.15 fold enrichment (6-mer frequency, TF over GST control); with GABPA, 1.19 fold enrichment (6-mer frequency, TF over GST control); with ERG, 1.1 fold enrichment (6-mer frequency, TF over GST control); with ELF1, 1.11 fold enrichment (6-mer frequency, TF over GST control); with EHF, 1.07 fold enrichment (6-mer frequency, TF over GST control). Further, the binding signal with SPI1 is 1.06 fold enrichment (6-mer frequency, TF over GST control); with ELK3 it was 1.03 fold enrichment (6-mer frequency, TF over GST control); with FEV, 1.09 fold enrichment (6-mer frequency, TF over GST control); with ETV5 it was 1.1 fold enrichment (6-mer frequency, TF over GST control); in the experiment with HSF1, 1.39 fold enrichment (6-mer frequency, TF over GST control); with SPIC, 1.12 fold enrichment (6-mer frequency, TF over GST control). The binding signal with ELF4 is 1.2 fold enrichment (6-mer frequency, TF over GST control); with ELK4, 1.3 fold enrichment (6-mer frequency, TF over GST control); with ETV2, 1.18 fold enrichment (6-mer frequency, TF over GST control); with ELF3 it was 1.07 fold enrichment (6-mer frequency, TF over GST control); with ETV1 it was 1.14 fold enrichment (6-mer frequency, TF over GST control).

The values above are taken from publication PMC7862700, “An all-to-all approach to the identification of sequence-specific readers for epigenetic DNA modifications on cytosine”.
